Assay results taken from PubChem BioAssay (EPA / NIEHS).
Active and inactive are the calls of the source. How the source made its calls: active means hit-call score of the fitted dose curve at least 0.9, where 1 is the maximum; inactive means score below 0.9.

Read-out: Vascular endothelial growth factor receptor 2 (Homo sapiens) (UniProt P35968)
Test: BSK_4H_VEGFRII: BioMAP Diversity Plus: 4H Assay for Vascular endothelial growth factor receptor 2 (VEGFR2) Biomarker Activity (AID 2283031);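 on AC50: cell-surface VEGFR2 protein level quantified by ELISA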
Details: primary human endothelial cells (HUVEC); actives raise or lower the signal
In short: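 In this multiplexed HUVEC system, biomarker ELISA was performed after 24 h chemical exposure. Parallel SRB staining (TCA fixation, 560 nm) tracked cytotoxicity; DMSO served as baseline.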

| SMILES | outcome | AC50 |
| --- | --- | --- |
| CCCCC(CC)COC(=O)CCCCC(=O)OCC(CC)CCCC (stereo unspecified) | inactive |  |
| Nc1cccc2c(N)cccc12 | inactive |  |
| CCCCC(CC)COC(=O)CCCCC(=O)OCc1ccccc1 (stereo unspecified) | inactive |  |
| Oc1cc2ccccc2c2ccccc12 |  | 30.1 µM (active) |
| CC(O)CO (stereo unspecified) | inactive |  |
| CN1CCN(c2ccccc2/C=C2\SCCN(c3ccc(Cl)c(Cl)c3)C2=O)CC1 | inactive |  |
| O=c1c(-c2ccc(O)cc2)coc2cc(O)ccc12 | inactive |  |
| Cc1oc(-c2ccccc2)nc1CCOc1ccc(C[C@H](Nc2ccccc2C(=O)c2ccccc2)C(=O)O)cc1 | inactive |  |
| CCC(=C(c1ccc(O)cc1)c1ccc(OCCN(C)C)cc1)c1ccccc1 | inactive |  |
| c1ccc2cc3c(ccc4ccccc43)cc2c1 | inactive |  |
| O=[N+]([O-])c1ccc(O)cc1 | inactive |  |
| O=C(O)c1ccccc1C(c1ccc(O)cc1)c1ccc(O)cc1 | inactive |  |
| CCCCCCCCCCCCc1ccccc1S(=O)(=O)O | inactive |  |
| NC(=O)N1C(=O)C(C(=O)c2cc(Cl)cs2)c2cc(F)c(Cl)cc21 (stereo unspecified) | inactive |  |
| CC1=C(/C=C/C(C)=C/C=C/C(C)=C/C(=O)O)C(C)(C)CCC1 | inactive |  |
| CC[C@H](c1ccc(O)cc1)[C@@H](CC)c1ccc(O)cc1 | inactive |  |
| CC(C)(C)CC(C)(C)c1ccc(O)c(-n2nc3ccccc3n2)c1 | inactive |  |

| SMILES | outcome | AC50 |
| --- | --- | --- |
| CCCCCCCCOC(=O)CCCCCCCCC(=O)OCCCCCCCC | inactive |  |
| CCc1nn(C2CCCCC2)c2cc(C3(C#N)CCC(C(=O)O)CC3)ccc12 (stereo unspecified) | inactive |  |
| CN1CCC[C@H]1c1cccnc1 | inactive |  |
| CCCCCCCCCCCCN1CCCC1=O | inactive |  |
| C#C[C@]1(O)CC[C@H]2[C@@H]3CCC4=CC(=O)CC[C@@H]4[C@H]3CC[C@@]21C |  | 20 µM (active) |
| CC#C[C@]1(O)CC[C@H]2[C@@H]3CCC4=CC(=O)CCC4=C3[C@@H](c3ccc(N(C)C)cc3)C[C@@]21C | inactive |  |
| COc1ccc([N+](=O)[O-])cc1N | inactive |  |
| CC(=O)NC1(c2cccc(F)c2)CCN(CC[C@@]2(c3ccc(Cl)c(Cl)c3)CN(c3ccccc3)C(=O)CO2)CC1 | inactive |  |
| OC1CCC(C2CCCCC2)CC1 (stereo unspecified) | inactive |  |
| CC(C)(C)c1ccc(O)c(C(C)(C)C)c1 | inactive |  |
| CC[C@H](C)[C@@H](C(=O)O)n1sc2ccccc2c1=O | inactive |  |
| OC1CCCCC1 | inactive |  |
| O=C(O)Cc1cc(I)c(Oc2cc(I)c(O)c(I)c2)c(I)c1 | inactive |  |
| c1ccc2c(c1)Cc1ccccc1-2 | inactive |  |
| C=C(C)C(=O)OCCC(F)(F)C(F)(F)C(F)(F)C(F)(F)C(F)(F)C(F)(F)F | inactive |  |
| CCCOc1sc(C(=O)N2CCC(c3cc(CN)ccc3F)CC2)c(C)c1Br |  | 4.78 µM (active) |

Read-out: Human Leukocyte Antigen - DR isotype (HLADR), HLA-DRA (gene 3122)
Test: BSK_BE3C_HLADR: BioMAP Diversity Plus: BE3C Assay for Human Leukocyte Antigen - DR isotype (HLADR) Biomarker Activity (AID 2283032)
Details: primary human bronchial epithelial cells; actives raise or lower the signal
In short: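 Human primary bronchial epithelial cells in the BE3C system were exposed to chemicals for 24 h, after which HLA-DR levels were quantified by ELISA. Activity was fitted bidirectionally, gain or loss of signal, against DMSO as negative control and baseline.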

| SMILES | outcome | AC50 |
| --- | --- | --- |
| CCCCC(CC)COC(=O)CCCCC(=O)OCC(CC)CCCC (stereo unspecified) | inactive |  |
| Nc1cccc2c(N)cccc12 | inactive |  |
| CCCCC(CC)COC(=O)CCCCC(=O)OCc1ccccc1 (stereo unspecified) | inactive |  |
| Oc1cc2ccccc2c2ccccc12 |  | 13.8 µM (active) |
| CC(O)CO (stereo unspecified) | inactive |  |
| CN1CCN(c2ccccc2/C=C2\SCCN(c3ccc(Cl)c(Cl)c3)C2=O)CC1 |  | 25.7 µM (active) |
| O=c1c(-c2ccc(O)cc2)coc2cc(O)ccc12 | inactive |  |
| Cc1oc(-c2ccccc2)nc1CCOc1ccc(C[C@H](Nc2ccccc2C(=O)c2ccccc2)C(=O)O)cc1 |  | 3.01 µM (active) |
| CCC(=C(c1ccc(O)cc1)c1ccc(OCCN(C)C)cc1)c1ccccc1 |  | 8.64 µM (active) |
| c1ccc2cc3c(ccc4ccccc43)cc2c1 | inactive |  |
| O=[N+]([O-])c1ccc(O)cc1 | inactive |  |
| O=C(O)c1ccccc1C(c1ccc(O)cc1)c1ccc(O)cc1 |  | 31.6 µM (active) |
| CCCCCCCCCCCCc1ccccc1S(=O)(=O)O |  | 8.12 µM (active) |
| NC(=O)N1C(=O)C(C(=O)c2cc(Cl)cs2)c2cc(F)c(Cl)cc21 (stereo unspecified) |  | 2.85 µM (active) |
| CC1=C(/C=C/C(C)=C/C=C/C(C)=C/C(=O)O)C(C)(C)CCC1 |  | 20 µM (active) |
| CC[C@H](c1ccc(O)cc1)[C@@H](CC)c1ccc(O)cc1 |  | 19.1 µM (active) |
| CC(C)(C)CC(C)(C)c1ccc(O)c(-n2nc3ccccc3n2)c1 | inactive |  |

| SMILES | outcome | AC50 |
| --- | --- | --- |
| CCCCCCCCOC(=O)CCCCCCCCC(=O)OCCCCCCCC | inactive |  |
| CCc1nn(C2CCCCC2)c2cc(C3(C#N)CCC(C(=O)O)CC3)ccc12 (stereo unspecified) |  | 31 µM (active) |
| CN1CCC[C@H]1c1cccnc1 | inactive |  |
| CCCCCCCCCCCCN1CCCC1=O |  | 26.2 µM (active) |
| C#C[C@]1(O)CC[C@H]2[C@@H]3CCC4=CC(=O)CC[C@@H]4[C@H]3CC[C@@]21C | inactive |  |
| CC#C[C@]1(O)CC[C@H]2[C@@H]3CCC4=CC(=O)CCC4=C3[C@@H](c3ccc(N(C)C)cc3)C[C@@]21C | inactive |  |
| COc1ccc([N+](=O)[O-])cc1N | inactive |  |
| CC(=O)NC1(c2cccc(F)c2)CCN(CC[C@@]2(c3ccc(Cl)c(Cl)c3)CN(c3ccccc3)C(=O)CO2)CC1 |  | 24.5 µM (active) |
| OC1CCC(C2CCCCC2)CC1 (stereo unspecified) | inactive |  |
| CC(C)(C)c1ccc(O)c(C(C)(C)C)c1 |  | 28.1 µM (active) |
| CC[C@H](C)[C@@H](C(=O)O)n1sc2ccccc2c1=O | inactive |  |
| OC1CCCCC1 | inactive |  |
| O=C(O)Cc1cc(I)c(Oc2cc(I)c(O)c(I)c2)c(I)c1 |  | 5.22 µM (active) |
| c1ccc2c(c1)Cc1ccccc1-2 | inactive |  |
| C=C(C)C(=O)OCCC(F)(F)C(F)(F)C(F)(F)C(F)(F)C(F)(F)C(F)(F)F | inactive |  |
| CCCOc1sc(C(=O)N2CCC(c3cc(CN)ccc3F)CC2)c(C)c1Br |  | 7.9 µM (active) |
